In assay [1] the target is Rap guanine nucleotide exchange factor 3 (Homo sapiens) (UniProt O95398). Description: Confirmatory qHTS for antagonist of cAMP-regulated guanine nucleotide exchange factor 3 (EPAC1) (AID 1645880). Note: nearly all actives have a fitted effect of over 55% in size. Note: potency is the fitted concentration of half-maximal effect. An outline of the steps:
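Released BODIPY-GDP fluoresces less than Rap1-bound BODIPY-GDP; the signal is followed at 480/540 nm at 5-min intervals over 30 min, after 5 min at room temperature. Reactions contain 100 nM EPAC1, 250 nM RAP1B-BODIPY-GDP and 50 uM GDP; results are normalized to ATA and DMSO.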

Assay [2] has the same target. Description: Confirmatory qHTS for agonist of cAMP-regulated guanine nucleotide exchange factor 3 (EPAC1) (AID 1645881).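 For activation: EPAC1 catalysed release of BODIPY-GDP from Rap1B seen as fluorescence loss; 100% = effect of cAMP agonist control.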 Note: nearly all actives have a fitted effect of over 75% in size. Note: potency is the fitted concentration of half-maximal effect. On the technique in general: In qHTS, concentration-response curves come from the screen itself.
Assay [3] concerns the target Rap guanine nucleotide exchange factor 4 (Homo sapiens) (UniProt Q8WZA2). As to the kind of experiment: Confirmatory qHTS for agonist of cAMP-regulated guanine nucleotide exchange factor 4 (EPAC2) (AID 1645884).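 Note: nucleotide exchange releases bodipy-GDP from Rap1 and this lowers its fluorescence; % is set by controls: 0 for no effect and ±100 for the full control effect; nearly all actives have a fitted effect of over 65% in size.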
The target is the same in assay [4]. Description: Confirmatory qHTS for antagonist of cAMP-regulated guanine nucleotide exchange factor 4 (EPAC2) (AID 1645885). For activity change, negative = inhibition: % is set by controls: 0 for no effect and ±100 for the full control effect. Note: nearly all actives have a fitted effect of over 25% in size.
Assay [5] has as its target Rap guanine nucleotide exchange factor 3 (Homo sapiens) (UniProt O95398). Description: Counterscreen qHTS for antagonist of cAMP-regulated guanine nucleotide exchange factor 3 (EPAC1) (AID 1645888). Note: % of control where 0% means no effect. An outline of the steps: (§1)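 Rap1B-BODIPY-GDP 250 nM + GDP 50 uM; cpds 7-pt, final 9.74 nM–152 uM (activator mode) or from 7.32 nM upwards (inhibitor mode); RT; FI 480/540 nm at 5 and 30 min, then ± cAMP, reread.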
For orientation: Counterscreens check selectivity or assay interference.

Assay [6] shares this target. Description: Counterscreen qHTS for agonist of cAMP-regulated guanine nucleotide exchange factor 3 (EPAC1) (AID 1645889). For activation: % of control where 0% means no effect. Note: nearly all actives have a fitted effect of over 40% in size. Note: potency is the fitted concentration of half-maximal effect. An outline of the steps:
as §1

Records with an inconclusive call do not appear. A number with no mark means an inactive call. Calls of active or inactive are those of the source. Calls come from the whole dose curve; as a rule, active = well fitted curve in the direction sought with a large enough effect; inconclusive = small, poorly fitted or top-dose-only effect, or another doubt; inactive = no such curve, though single readings can be large; an effect the other way counts as inactive or inconclusive.

Rap guanine nucleotide exchange factor 3 (Homo sapiens), sequence (O95398 whole entry, looked up): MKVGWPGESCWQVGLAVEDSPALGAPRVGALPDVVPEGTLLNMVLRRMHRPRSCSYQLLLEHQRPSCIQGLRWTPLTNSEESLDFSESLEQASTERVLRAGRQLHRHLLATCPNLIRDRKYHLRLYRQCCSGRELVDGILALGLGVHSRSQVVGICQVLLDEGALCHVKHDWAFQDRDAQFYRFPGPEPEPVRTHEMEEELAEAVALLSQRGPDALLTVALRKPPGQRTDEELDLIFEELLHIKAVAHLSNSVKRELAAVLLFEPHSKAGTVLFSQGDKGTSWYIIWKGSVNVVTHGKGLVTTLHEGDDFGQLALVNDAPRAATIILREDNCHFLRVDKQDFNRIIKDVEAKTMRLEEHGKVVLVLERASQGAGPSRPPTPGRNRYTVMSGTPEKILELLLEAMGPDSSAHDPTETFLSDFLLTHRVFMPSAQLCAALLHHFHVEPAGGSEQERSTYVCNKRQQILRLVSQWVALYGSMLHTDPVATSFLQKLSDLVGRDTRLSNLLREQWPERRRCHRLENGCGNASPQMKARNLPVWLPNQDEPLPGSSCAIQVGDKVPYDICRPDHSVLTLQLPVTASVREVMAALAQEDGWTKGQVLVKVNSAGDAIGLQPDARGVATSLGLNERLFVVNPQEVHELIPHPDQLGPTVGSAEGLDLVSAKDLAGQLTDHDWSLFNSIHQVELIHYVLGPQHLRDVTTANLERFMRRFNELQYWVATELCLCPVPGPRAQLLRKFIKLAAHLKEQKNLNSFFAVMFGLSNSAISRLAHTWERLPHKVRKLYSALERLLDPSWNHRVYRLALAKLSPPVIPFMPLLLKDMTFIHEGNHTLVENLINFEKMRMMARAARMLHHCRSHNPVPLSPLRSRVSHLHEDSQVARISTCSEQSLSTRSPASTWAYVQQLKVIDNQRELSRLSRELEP
Rap guanine nucleotide exchange factor 4 (Homo sapiens), sequence (Q8WZA2 whole entry, looked up): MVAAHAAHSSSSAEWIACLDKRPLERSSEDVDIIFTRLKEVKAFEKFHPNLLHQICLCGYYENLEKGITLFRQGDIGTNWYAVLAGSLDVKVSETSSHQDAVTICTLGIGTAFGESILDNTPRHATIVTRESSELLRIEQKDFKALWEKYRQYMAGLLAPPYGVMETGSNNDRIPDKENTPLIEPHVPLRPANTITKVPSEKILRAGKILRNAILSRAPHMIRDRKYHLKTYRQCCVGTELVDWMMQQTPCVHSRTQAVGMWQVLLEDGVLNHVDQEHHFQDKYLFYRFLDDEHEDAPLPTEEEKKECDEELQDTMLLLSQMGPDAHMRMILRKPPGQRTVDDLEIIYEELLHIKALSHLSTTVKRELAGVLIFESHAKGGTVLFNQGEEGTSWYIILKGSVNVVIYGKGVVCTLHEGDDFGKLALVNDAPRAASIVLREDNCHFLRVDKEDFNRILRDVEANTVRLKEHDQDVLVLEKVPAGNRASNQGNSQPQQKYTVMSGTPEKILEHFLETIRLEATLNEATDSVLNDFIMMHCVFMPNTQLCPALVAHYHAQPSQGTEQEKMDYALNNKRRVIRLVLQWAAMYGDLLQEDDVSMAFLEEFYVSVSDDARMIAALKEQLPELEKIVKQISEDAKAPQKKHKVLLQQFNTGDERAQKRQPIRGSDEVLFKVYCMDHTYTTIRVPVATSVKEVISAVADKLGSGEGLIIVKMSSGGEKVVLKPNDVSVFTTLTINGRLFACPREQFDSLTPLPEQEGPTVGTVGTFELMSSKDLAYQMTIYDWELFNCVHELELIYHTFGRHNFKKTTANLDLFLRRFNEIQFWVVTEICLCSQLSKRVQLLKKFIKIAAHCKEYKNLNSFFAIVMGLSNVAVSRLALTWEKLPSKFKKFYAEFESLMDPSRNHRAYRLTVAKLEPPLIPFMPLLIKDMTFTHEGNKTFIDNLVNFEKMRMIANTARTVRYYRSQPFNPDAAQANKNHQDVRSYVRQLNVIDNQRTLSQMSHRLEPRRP

Turning to `CC1S/C(=N/N=C2CCC(C(C)(C)C)CC2)NC1=O` (stereo unspecified), the Potency result in assay [1], in assay [2] and in assay [4] was “inactive” in each case. Moreover, the activation in assay [3] was -7.78% [at 17.1 µM, percent relative to cAMP agonist control]; in assay [6] it was 18.6% [at 30.8 µM]. The activity change, negative = inhibition in assay [5] was 2.96% [at 30.8 µM].

For `Nc1c(-c2nc(-c3cccs3)no2)nnn1-c1cccc(Cl)c1`, the Potency entry in assay [1], in assay [2], in assay [3], in assay [5] and in assay [6] was “inactive” each time. Moreover, the outcome in assay [4] was “inactive [at 12.7 µM]”.

Turning to `Cc1csc(SCC(=O)NC23CC4CC(CC(C4)C2)C3)n1`, the Potency result in assay [1], in assay [2] and in assay [4] was “inactive” each time. The activation is 1.39% [at 17.1 µM, percent relative to cAMP agonist control] in assay [3] and 22.6% [at 30.8 µM] in assay [6]. In addition, in assay [5], the activity change, negative = inhibition is -23.6% [at 30.8 µM].

Take `O=C(O)CCCCCN1C(=O)/C(=C/c2cn(-c3ccccc3)nc2-c2cccs2)SC1=S`: the Potency entry in assay [1] and in assay [4] was “inactive” in each case. In addition, the figures for the Potency in assay [2] and in assay [6] were 79.4 µM (active) and 14.1 µM (active), respectively. The activation in assay [3] is 17.7% [at 17.1 µM, percent relative to cAMP agonist control]. For the same compound, the activity change, negative = inhibition in assay [5] is 39% [at 30.8 µM].

Turning to `CCOC(=O)C1=C(C)OC(N)=C(C#N)C1c1ccc(OC)c(CSc2ccccn2)c1` (stereo unspecified), the Potency entry in assay [1], in assay [2] and in assay [4] was “inactive” each time. The activation in assay [3] was 7.18% [at 17.1 µM, percent relative to cAMP agonist control]; in assay [6], 28.3% [at 30.8 µM]. Also, the activity change, negative = inhibition in assay [5] was -6.88% [at 30.8 µM].

Regarding `N=C1/C(=C\c2ccc(OC(=O)c3ccccc3Cl)cc2)C(=O)N=C2SC(N3CCOCC3)=NN12`, in assay [1], the Potency was 19 µM (active). Besides, the Potency result in assay [2], in assay [3], in assay [4], in assay [5] and in assay [6] was “inactive” in each case.

As to `Cc1[nH]c2ccccc2c1C(C[N+](=O)[O-])c1cccs1` (stereo unspecified), the Potency result in assay [1], in assay [2] and in assay [4] was “inactive” throughout. Also, the activation was 5.2% [at 17.1 µM, percent relative to cAMP agonist control] in assay [3] and 46.2% [at 30.8 µM] in assay [6]. Also, the activity change, negative = inhibition in assay [5] was -10.6% [at 30.8 µM].

For `COc1ccc(C(=O)NCCONC(=O)c2ccc(OC)cc2)cc1`, the Potency entry in assay [1], in assay [2], in assay [3], in assay [4], in assay [5] and in assay [6] was “inactive” in each case.

With `CC(=O)NC(CCS(C)(=O)=O)C(=O)Nc1cccc(C)c1C` (stereo unspecified), the Potency result in assay [1], in assay [2], in assay [3], in assay [4], in assay [5] and in assay [6] was “inactive” each time.

For `CC[C@@]1(c2ccccc2OC)ON(c2ccccc2C(F)(F)F)C1=O`, the Potency result in assay [1], in assay [2], in assay [3], in assay [4], in assay [5] and in assay [6] was “inactive” each time.

In the case of `O=C(c1ccc(Br)cc1)N(Cc1cccs1)c1ccc(F)cc1`, the Potency entry in assay [1], in assay [2], in assay [3], in assay [4], in assay [5] and in assay [6] was “inactive” each time.

On to `CCOc1ccc(Oc2ccccc2NC(=O)CN2C(=O)NC3(CCCC3)C2=O)cc1`, for which the Potency result in assay [1], in assay [2] and in assay [4] was “inactive” each time. The activation in assay [3] is -25.9% [at 17.1 µM, percent relative to cAMP agonist control]; in assay [6], 10.7% [at 30.8 µM]. Also, the activity change, negative = inhibition in assay [5] was -5.88% [at 30.8 µM].

As to `NNC(=O)c1cccc(COCC(F)(F)C(F)F)c1`, the Potency result in assay [1], in assay [2], in assay [3], in assay [4], in assay [5] and in assay [6] was “inactive” in each case.

Take `CC(Sc1ccc(Cl)cc1)C(=O)NNC(=O)c1csc(N2CCOCC2)n1` (stereo unspecified): the Potency result in assay [1], in assay [2] and in assay [4] was “inactive” in each case. The activation was 4.3% [at 17.1 µM, percent relative to cAMP agonist control] in assay [3] and 30.8% [at 30.8 µM] in assay [6]. The activity change, negative = inhibition in assay [5] is -11.6% [at 30.8 µM].

Regarding `CC(=O)N1c2ccc(S(=O)(=O)N(C)Cc3ccco3)cc2CC1C` (stereo unspecified), the Potency entry in assay [1], in assay [2], in assay [3], in assay [4], in assay [5] and in assay [6] was “inactive” each time.

Take `O=C(CCC1CCCC1)Nc1ccc([N+](=O)[O-])cn1`: the Potency entry in assay [1], in assay [2], in assay [3], in assay [4], in assay [5] and in assay [6] was “inactive” throughout.

Take `CCCc1nn2c(=O)cc(COC(=O)c3cccc(NC(=O)CCc4ccccc4)c3)nc2s1`: the Potency result in assay [1], in assay [2], in assay [3], in assay [4], in assay [5] and in assay [6] was “inactive” throughout.

`CN(C)C(=O)CSc1nc(-c2ccccc2)c(-c2ccccc2)o1`: the Potency result in assay [1], in assay [2] and in assay [4] was “inactive” in each case. Also, the activation in assay [3] was 5.35% [at 17.1 µM, percent relative to cAMP agonist control]; in assay [6], 9.57% [at 30.8 µM]. The activity change, negative = inhibition in assay [5] was 3.97% [at 30.8 µM].

For `O=C(Cn1c(=O)oc2cc(S(=O)(=O)N3CCCCC3)ccc21)N1CCc2ccccc2C1`, the Potency result in assay [1], in assay [2], in assay [3], in assay [4], in assay [5] and in assay [6] was “inactive” each time.

Regarding `CCOC(=O)c1cnc2ccccc2c1Nc1cccc(OC)c1`, the Potency entry in assay [1], in assay [2], in assay [3], in assay [5] and in assay [6] was “inactive” each time. For the same compound, in assay [4], the outcome was “inactive [at 12.7 µM]”.

Take `COc1ccc(/C=C2/SC(=S)N(NS(=O)(=O)c3ccccc3)C2=O)cc1`: the Potency in assay [1] was 39.8 µM (active). The Potency entry in assay [2] and in assay [4] was “inactive” each time. Besides, the activation was -0.663% [at 17.1 µM, percent relative to cAMP agonist control] in assay [3] and -1.02% [at 30.8 µM] in assay [6]. Moreover, the activity change, negative = inhibition in assay [5] is -9.92% [at 30.8 µM].

Values taken from PubChem BioAssay (NCATS).
